# Measurements from the antibiotic and cytotoxicity screens of Wong et al. (2023).
# Out of some 39,000 compounds screened, about 1,500 (3.8%) were called active. This is one part of a sample in which actives are shown more often than they occur.
# Test system: HSkMC (human skeletal muscle cells)
# Assay: cytotoxicity call (relative viability < 0.9)
# Conditions: 10 µM
row,SMILES,cytotoxicity call
1,CCCCN(CCCC)CCCOC(=O)c1ccc(N)cc1.O=S(=O)(O)O,inactive
2,CC(C)NC(=O)Nc1cccc2c1O[C@H](CN(C)Cc1ccc3c(c1)OCO3)[C@@H](C)CN([C@H](C)CO)C2=O,inactive
3,Cc1noc(C)c1NC(=O)Nc1cccc2c1O[C@@H](CN(C)C(=O)NC(C)C)[C@H](C)CN([C@@H](C)CO)C2=O,inactive
4,C[C@@H]1CN([C@@H](C)CO)C(=O)c2cccc(NC(=O)c3nc4ccccc4s3)c2O[C@@H]1CN(C)S(C)(=O)=O,inactive
5,CO[C@@H]1CN(C)C(=O)c2cc(NC(=O)NC(C)C)ccc2OC[C@H](C)N(Cc2ccc(-c3ccccn3)cc2)C[C@@H]1C,inactive
6,C[C@H](CO)N1C[C@H](C)[C@@H](CN(C)C(=O)Nc2ccc(F)cc2)OCCCC[C@H](C)Oc2ccc(NS(=O)(=O)c3ccc(F)cc3)cc2C1=O,inactive
7,CCS(=O)(=O)N1CC[C@]2(CC1)CN(CC1CCOCC1)[C@H](CO)c1c2c2ccc(cc2n1C)OC,inactive
8,COC(=O)C=Cc1cc(OC)c(OC)c(OC)c1,inactive
9,COc1ccc(CN(C)C[C@H]2Oc3ccc(NS(C)(=O)=O)cc3C(=O)N([C@@H](C)CO)C[C@H]2C)cc1,inactive
10,Cc1noc(C)c1NC(=O)N(C)C[C@H]1Oc2ccc(NC(=O)CCCN(C)C)cc2C(=O)N([C@@H](C)CO)C[C@@H]1C,inactive
11,C[C@@H]1CN([C@@H](C)CO)C(=O)c2cc(NS(=O)(=O)c3ccccc3)ccc2O[C@@H]1CN(C)Cc1ccc(Cl)c(Cl)c1,active
12,O=C(C[C@H]1CC[C@@H]2[C@H](COC[C@H](O)CN2S(=O)(=O)c2cccc(F)c2)O1)NCCCN1CCOCC1,inactive
13,COc1ccc(S(=O)(=O)N(C)C[C@H]2OCCCC[C@H](C)Oc3ccc(NS(=O)(=O)c4cn(C)cn4)cc3C(=O)N([C@@H](C)CO)C[C@H]2C)cc1,active
14,C[C@@H]1CN([C@H](C)CO)C(=O)c2cccc(NC(=O)Nc3ccc(C(F)(F)F)cc3)c2O[C@H]1CN(C)C(=O)Nc1cccc2ccccc12,inactive
15,C[C@@H]1CN([C@@H](C)CO)C(=O)c2cc(NC(=O)CCCN(C)C)ccc2O[C@@H](C)CCCCO[C@H]1CN(C)CC1CCCCC1,inactive
16,CC(C)NC(=O)N(C)C[C@@H]1Oc2cc(C#Cc3ccc(F)cc3)ccc2S(=O)(=O)N([C@H](C)CO)C[C@@H]1C,inactive
17,C[C@H](CO)N1C[C@H](C)[C@H](CN(C)Cc2ccc(C(F)(F)F)cc2)Oc2ccc(NC(=O)Cn3cnnn3)cc2CC1=O,inactive
18,COCCOC(=O)C1=C(C)NC(C)=C(C(=O)OCC=Cc2ccccc2)C1c1cccc([N+](=O)[O-])c1 (stereo not given),inactive
19,OCc1ncc[nH]1,inactive
20,C[C@H](CO)N1C[C@H](C)[C@H](CN(C)C(=O)Nc2ccc(C(F)(F)F)cc2)Oc2c(NC(=O)NC3CCCCC3)cccc2C1=O,inactive

row,SMILES,cytotoxicity call
1,C[C@@H]1CN([C@@H](C)CO)C(=O)Cc2cc(NC(=O)Nc3cccc4ccccc34)ccc2O[C@@H]1CN(C)CC1CCCCC1,inactive
2,C[C@@H](O)C#Cc1ccc2c(c1)O[C@@H](CN(C)C(=O)C1CCCCC1)[C@@H](C)CN([C@@H](C)CO)S2(=O)=O,inactive
3,C[C@@H]1CN([C@H](C)CO)C(=O)c2cccc(NC(=O)Nc3ccc(C(F)(F)F)cc3)c2O[C@H]1CN(C)C(=O)NC1CCCCC1,inactive
4,C[C@@H]1CCCCO[C@H](CN(C)Cc2ccc(C(F)(F)F)cc2)[C@H](C)CN([C@H](C)CO)C(=O)c2cc(NC(=O)Nc3ccc4c(c3)OCO4)ccc2O1,inactive
5,COc1ccc(CN(C)C[C@H]2Oc3ccc(NS(=O)(=O)c4cn(C)cn4)cc3CC(=O)N([C@H](C)CO)C[C@@H]2C)cc1,inactive
6,NC(=O)NCC#Cc1ccc2c(c1)[C@]1(C(=O)N2)[C@H](c2ccccc2OCCO)N2[C@H](c3ccccc3)[C@H](c3ccccc3)OC(=O)[C@H]2[C@@H]1C(=O)N1CCCCCCC1,inactive
7,COCC#Cc1ccc2c(c1)O[C@@H](CN(C)S(=O)(=O)c1ccc(F)cc1)[C@@H](C)CN([C@H](C)CO)S2(=O)=O,inactive
8,C[C@H]1CN([C@@H](C)CO)C(=O)c2cccc(NC(=O)Nc3cccc4ccccc34)c2O[C@H]1CN(C)C(=O)Nc1ccc(C(F)(F)F)cc1,active
9,COC(=O)C1=CO[C@@H](O[C@@H]2O[C@H](CO)[C@@H](O)[C@H](O)[C@H]2O)[C@@H]2[C@@H](CO)C=C[C@H]12,inactive
10,Cc1ncc(CO)c(/C=N/O)c1O,inactive
11,C[C@H]1CN([C@@H](C)CO)C(=O)c2c(c3ccccc3n2C)-c2ccccc2CO[C@H]1CN(C)C(=O)Nc1ccccc1,inactive
12,C[C@H]1CN([C@@H](C)CO)C(=O)c2cc(NC(=O)Nc3ccccc3)ccc2O[C@@H]1CN(C)Cc1ccc(Cl)c(Cl)c1,inactive
13,C[C@@H]1CN([C@@H](C)CO)C(=O)c2cc(NC(=O)C3CCCCC3)ccc2O[C@@H](C)CCCCO[C@H]1CN(C)C(=O)Nc1ccccc1,inactive
14,C[C@H]1CN([C@@H](C)CO)C(=O)c2cccc(NC(=O)Nc3ccc(C(F)(F)F)cc3)c2O[C@@H]1CN(C)Cc1ccc2c(c1)OCO2,active
15,COc1ccc(CN(C)C[C@H]2OCCCC[C@H](C)Oc3ccc(NC(=O)Nc4cccc5ccccc45)cc3C(=O)N([C@@H](C)CO)C[C@@H]2C)cc1,inactive
16,CC(C)N1CC[C@@H](CN(C)Cc2ccc(Cl)cc2)Oc2c(NC(=O)c3ccncc3)cccc2C1=O,inactive
17,Cc1nnc(=O)[nH]c1NNc1ccccc1,inactive
18,C=CCC[C@@H](Cc1ccc(F)cc1)C(=O)OC[C@@H](NC(=O)[C@@H](CC=C)CC(=O)N(CCO)Cc1ccccc1)c1ccccc1,active
19,C=CCC[C@@H](Cc1ccc(F)cc1)C(=O)OC[C@H](Cc1c[nH]c2ccccc12)NC(=O)[C@@H](CC=C)CC(=O)N[C@@H](CO)Cc1ccccc1,inactive
20,C[C@H]1CN([C@@H](C)CO)C(=O)Cc2cc(NC(=O)Nc3ccc(C(F)(F)F)cc3)ccc2O[C@H]1CN(C)Cc1ccc(C(F)(F)F)cc1,active

row,SMILES,cytotoxicity call
1,COc1ccc(CN(C)C[C@@H]2Oc3ccc(NS(=O)(=O)c4cn(C)cn4)cc3CC(=O)N([C@@H](C)CO)C[C@H]2C)cc1,inactive
2,O=C(O)CNC(=O)C(=O)O,active
3,C[C@H](CO)N1C[C@H](C)[C@@H](CN(C)Cc2ccccc2)Oc2ccc(NC(=O)Nc3ccc(C(F)(F)F)cc3)cc2C1=O,active
4,COc1cccc(C#Cc2ccc([C@H]3[C@H]4CN(S(=O)(=O)c5ccccc5C)CC(=O)N4[C@H]3CO)cc2)c1,inactive
5,Cc1cc(C(=O)Nc2cccc3c2O[C@H](CN(C)Cc2ccc4c(c2)OCO4)[C@@H](C)CN([C@@H](C)CO)C3=O)n(C)n1,inactive
6,O=C1[C@@H]2[C@@H](C(=O)N1CCO)[C@@H]1C=C[C@@H]2C1,inactive
7,C[C@H](CO)N1C[C@H](C)[C@@H](CN(C)Cc2ccccc2C(F)(F)F)OCc2ccccc2-c2c(n(C)c3ccccc23)C1=O,active
8,c1ccc(Cn2c(-c3ccc(OC[C@H](C4CCNCC4)n4c(-c5ccccc5)nc5ccccc54)cc3)nc3ccccc32)cc1,active
9,C[C@H](CO)N1C[C@H](C)[C@@H](CN(C)Cc2ccncc2)Oc2c(NS(=O)(=O)c3ccccc3)cccc2C1=O,inactive
10,COc1ccc(CN(C)C[C@@H]2OCCCC[C@@H](C)Oc3ccc(NC(=O)Nc4ccccc4)cc3C(=O)N([C@@H](C)CO)C[C@@H]2C)cc1,inactive
11,COc1ccc(S(=O)(=O)N(C)C[C@H]2Oc3ccc(NS(C)(=O)=O)cc3C(=O)N([C@@H](C)CO)C[C@H]2C)cc1,inactive
12,C=CCOC(=O)[C@@H]1[C@@H]2C=C[C@]3(O2)[C@H](C(=O)N(CC=C)Cc2ccccc2)N(c2cccc(Cl)c2CO)C(=O)[C@@H]13,inactive
13,C[C@H](CO)N1C[C@H](C)[C@H](CN(C)Cc2ccc(Cl)c(Cl)c2)Oc2ccc(NC(=O)Nc3ccc(C(F)(F)F)cc3)cc2CC1=O,active
14,CCOC(=O)[C@H]1C/C=C/C[C@H](C(=O)OCC)C(=O)O[C@H]2[C@@H](OC)O[C@H](CO)[C@@H](OC(=O)Nc3cccc(F)c3)[C@@H]2OC1=O,active
15,C[C@@H]1CN([C@H](C)CO)C(=O)c2cc(NC(=O)Nc3ccc(F)cc3)ccc2O[C@@H]1CN(C)Cc1ccc(C(F)(F)F)cc1,inactive
16,COc1ccc(S(=O)(=O)N(C)C[C@H]2OCCCC[C@@H](C)Oc3ccc(NC(=O)Nc4ccc(C(F)(F)F)cc4)cc3C(=O)N([C@@H](C)CO)C[C@H]2C)cc1,active
17,C[C@H]1CN([C@@H](C)CO)C(=O)c2c(c3ccccc3n2C)-c2ccccc2CO[C@@H]1CN(C)C(=O)c1cc(Cl)cc(Cl)c1,inactive
18,C[C@@H]1CN([C@@H](C)CO)C(=O)c2cc(NC(=O)Cc3ccccc3)ccc2O[C@@H](C)CCCCO[C@@H]1CN(C)C(=O)Nc1cccc2ccccc12,inactive
19,[O-][NH2+]N1CCCCC1,inactive
20,Cc1noc(C)c1NC(=O)Nc1ccc2c(c1)C(=O)N([C@@H](C)CO)C[C@H](C)[C@H](CN(C)C(=O)Nc1ccccc1)OCCCC[C@H](C)O2,inactive
